The full ranking holds about 81,000 sequences; the median of “one-hybrid fitness for binding parS DNA” is about -0.17, and the highest 2% start at about 0.51. The sample holds the highest values, similar sequences and a random draw of the others, so the mix is not that of the screen.
B1: Caulobacter ParB omega fusion; a variant is named by its letters at X, in order, B8GW30 (parent)
chain: MESVVVGEPGMSEGRRGLGRGLSALLGEVDAAPAQAPGEQLGGSREAPIEILQRNPDQPRRTFREEDLEDLSNSIREKGVLQPILVRPSPDTAGEYQIVAGERAWRAAQRAGLKTVPIMVRELDDLAVLEIGIIENVQRADLNVLEEALSYKVLMEKFERTQENIAQTIGKSXSHVANXMRLLXLPDEVQSYLVSGELTAXHARAIAAAADPVALAKQIIEGGLSVRETEALARKAPNLSAGKSKGGRPPRVKDTDTQALESDLSSVLGLDVSIDHRGSTGTLTITYATLEQLDDLCNRLTRGI

Variants of: B1
Assay: one-hybrid fitness for binding parS DNA (scaled: cognate 1, non-cognate 0); higher = stronger binding
Details: with parS DNA site
How it was run: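 On M9-minus-histidine containing 0.1 mM IPTG and 5 mM 3-AT, E. coli USO cells with a HIS3 reporter, site 19 bp from the promoter, grew 48 hours at 37°C to select Caulobacter ParB libraries randomised at four specificity codons. Plasmids from before and after were Illumina-sequenced, with three replicate libraries pooled and variants under 10 reads left out. Fitness is the log change in variant-to-wild-type read ratio, rescaled against cognate and non-cognate.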

| Variant | one-hybrid fitness for binding parS DNA |
| --- | --- |
| RPGE | ≤ 0.2 |
| IIHE | ≤ 0.2 |
| QARI | ≤ 0.2 |
| RTRC | 0.826 |
| RTGC | 0.955 |
| RTHR | ≤ 0.2 |
| RTGK | ≤ 0.2 |
| RTNC | 0.914 |
| RTNM | 0.301 |
| RTHF | 0.277 |
| RTGQ | ≤ 0.2 |
| RTNP | ≤ 0.2 |
| RTHC | 0.978 |
| RTRR | ≤ 0.2 |
| NTRC | ≤ 0.2 |
| TEQT | ≤ 0.2 |
| PSDC | ≤ 0.2 |
| TTIK | ≤ 0.2 |
| QTTK | ≤ 0.2 |
| EMYT | ≤ 0.2 |
| YMPG | ≤ 0.2 |
| QGVI | ≤ 0.2 |
| THDM | ≤ 0.2 |
| QTRR | ≤ 0.2 |
| WHQG | ≤ 0.2 |

| Variant | one-hybrid fitness for binding parS DNA |
| --- | --- |
| HQDG | ≤ 0.2 |
| SMLR | ≤ 0.2 |
| LTRA | ≤ 0.2 |
| KPYW | ≤ 0.2 |
| DMSV | ≤ 0.2 |
| RTSC | 0.969 |
| RTLC | 0.982 |
| RTLH | 0.232 |
| RTYN | 0.424 |
| RTLP | ≤ 0.2 |
| RTSH | ≤ 0.2 |
| RTYH | 0.266 |
| RTSP | ≤ 0.2 |
| RTYC | 0.982 |
| CTCV | ≤ 0.2 |
| NAVT | ≤ 0.2 |
| MEVR | ≤ 0.2 |
| QGIP | ≤ 0.2 |
| IPHS | ≤ 0.2 |
| RPLS | ≤ 0.2 |
| RSLN | 0.443 |
| RSLD | ≤ 0.2 |
| RCLS | 1.04 |
| RCLH | 0.258 |
| RSLS | 1.01 |

| Variant | one-hybrid fitness for binding parS DNA |
| --- | --- |
| TPGP | ≤ 0.2 |
| ASSQ | ≤ 0.2 |
| LTSY | ≤ 0.2 |
| PADA | ≤ 0.2 |
| RMVD | ≤ 0.2 |
| RMVN | 0.422 |
| RMKN | 0.432 |
| RMKH | 0.24 |
| RMKS | 0.832 |
| RMVS | 1.04 |
| LRAY | ≤ 0.2 |
| TDIK | ≤ 0.2 |
| RAKF | 0.385 |
| WVHG | ≤ 0.2 |
| RCEL | ≤ 0.2 |
| THTA | ≤ 0.2 |
| PWVT | ≤ 0.2 |
| RVMS | 0.997 |
| RVMY | 0.455 |
| RVMP | ≤ 0.2 |
| RVMC | 0.95 |
| RVMG | 0.971 |
| RVMM | 0.287 |
| RVMT | 0.885 |
| RVML | ≤ 0.2 |

| Variant | one-hybrid fitness for binding parS DNA |
| --- | --- |
| RVMF | 0.243 |
| RVMD | ≤ 0.2 |
| RVMN | 0.388 |
| RVMH | ≤ 0.2 |
| KMVW | ≤ 0.2 |
| WMRR | ≤ 0.2 |
| ALEF | ≤ 0.2 |
| ADCS | ≤ 0.2 |
| VPDS | ≤ 0.2 |
| AAKA | ≤ 0.2 |
| RAVA | 0.542 |
| RAKA | 0.737 |
| VWKI | ≤ 0.2 |
| LDDF | ≤ 0.2 |
| RYKA | 0.793 |
| EYSA | ≤ 0.2 |
| RYWA | 0.554 |
| NYSA | ≤ 0.2 |
| RYSA | 0.535 |
| RYLA | 0.608 |
| RYVA | 0.508 |
| NYLA | ≤ 0.2 |
| DYKA | ≤ 0.2 |
| LTIQ | ≤ 0.2 |
| LMSQ | ≤ 0.2 |

| Variant | one-hybrid fitness for binding parS DNA |
| --- | --- |
| GCEC | ≤ 0.2 |
| QYSE | ≤ 0.2 |
| MSRC | ≤ 0.2 |
| PYQA | ≤ 0.2 |
| SYQA | ≤ 0.2 |
| AYGA | ≤ 0.2 |
| RYGA | 0.539 |
| NYRA | ≤ 0.2 |
| RYRA | 0.727 |
| RYIA | 0.496 |
| SYGA | ≤ 0.2 |
| RYQA | 0.562 |
| RYHA | 0.545 |
| KHQR | ≤ 0.2 |
| QHCK | ≤ 0.2 |
| PRPC | ≤ 0.2 |
| YWNN | ≤ 0.2 |
| YYMS | ≤ 0.2 |
| ILCT | ≤ 0.2 |
| TTSA | ≤ 0.2 |
| RYCA | 0.46 |
| RYPA | 0.212 |
| RYYA | 0.522 |
| TDNY | ≤ 0.2 |
| RGNP | ≤ 0.2 |

| Variant | one-hybrid fitness for binding parS DNA |
| --- | --- |
| RGNS | 0.862 |
| RGDP | ≤ 0.2 |
| RGDS | 0.551 |
| RGND | ≤ 0.2 |
| RGDN | ≤ 0.2 |
| NNTG | ≤ 0.2 |
| LAFI | ≤ 0.2 |
| TKPY | ≤ 0.2 |
| ASRG | ≤ 0.2 |
| TAAN | ≤ 0.2 |
| VRSP | ≤ 0.2 |
| TLKS | ≤ 0.2 |
| RIID | ≤ 0.2 |
| RIPS | 0.812 |
| RIIS | 0.994 |
| RIPD | ≤ 0.2 |
| RIIP | ≤ 0.2 |
| RIPH | ≤ 0.2 |
| QKRS | ≤ 0.2 |
| YTMT | ≤ 0.2 |
| HPWL | ≤ 0.2 |
| RNKG | 0.941 |
| RNVK | ≤ 0.2 |
| RNKK | ≤ 0.2 |
| RNKQ | ≤ 0.2 |

| Variant | one-hybrid fitness for binding parS DNA |
| --- | --- |
| RNVG | 0.619 |
| RNVQ | ≤ 0.2 |
| MYPT | ≤ 0.2 |
| REFV | ≤ 0.2 |
| RNMT | 0.678 |
| RNMK | ≤ 0.2 |
| RNMF | ≤ 0.2 |
| RNMG | 0.819 |
| RNML | ≤ 0.2 |
| RNMP | ≤ 0.2 |
| RNMY | 0.325 |
| RNMN | 0.299 |
| RNMS | 0.868 |
| RNMC | 0.745 |
| RNMH | ≤ 0.2 |
| RNMD | ≤ 0.2 |
| GRCA | ≤ 0.2 |
| PERA | ≤ 0.2 |
| TDEN | ≤ 0.2 |
| YRHT | ≤ 0.2 |
| VWAT | ≤ 0.2 |
| VNSR | ≤ 0.2 |
| FTWC | ≤ 0.2 |
| RYAN | 0.387 |
| RYFF | 0.256 |

| Variant | one-hybrid fitness for binding parS DNA |
| --- | --- |
| RYAD | ≤ 0.2 |
| RYFD | ≤ 0.2 |
| RYAT | 0.899 |
| RYFT | 0.792 |
| NHVC | ≤ 0.2 |
| AYMK | ≤ 0.2 |
| PDKP | ≤ 0.2 |
| YYNR | ≤ 0.2 |
| TQLI | ≤ 0.2 |
| KLHC | ≤ 0.2 |
| YNTM | ≤ 0.2 |
| RHNI | ≤ 0.2 |
| RKKN | 0.356 |
| RKKH | 0.317 |
| RKVH | ≤ 0.2 |
| RKKS | 0.69 |
| RKVN | 0.36 |
| RKVS | 0.967 |
| QPGI | ≤ 0.2 |
| QTTR | ≤ 0.2 |
| DASR | ≤ 0.2 |
| WTNT | ≤ 0.2 |
| MFKT | ≤ 0.2 |
| CHQS | ≤ 0.2 |
| PYYS | ≤ 0.2 |

| Variant | one-hybrid fitness for binding parS DNA |
| --- | --- |
| RHNQ | ≤ 0.2 |
| RHNT | 0.857 |
| RHDK | ≤ 0.2 |
| RHDR | ≤ 0.2 |
| RHNE | ≤ 0.2 |
| RHDT | 0.791 |
| TAQY | ≤ 0.2 |
| WPVT | ≤ 0.2 |
| QWVG | ≤ 0.2 |
| YAIL | ≤ 0.2 |
| KTMW | ≤ 0.2 |
| TMYG | ≤ 0.2 |
| RLVC | 0.962 |
| RLKQ | ≤ 0.2 |
| RLKC | 0.835 |
| RLVR | ≤ 0.2 |
| RLVM | 0.295 |
| RLKM | 0.399 |
| TPAN | ≤ 0.2 |
| FQLR | ≤ 0.2 |
| LNTV | ≤ 0.2 |
| MPHS | ≤ 0.2 |
| CAAN | ≤ 0.2 |
| REHC | ≤ 0.2 |
| RCHC | 1 |

| Variant | one-hybrid fitness for binding parS DNA |
| --- | --- |
| RSHF | 0.257 |
| RMHC | 0.979 |
| RRHF | ≤ 0.2 |
| RPHC | ≤ 0.2 |
| RMHK | ≤ 0.2 |
| RRHC | 0.616 |
| RMHL | ≤ 0.2 |
| RDHC | ≤ 0.2 |
| RRHQ | ≤ 0.2 |
| RSHC | 0.968 |
| MHLM | ≤ 0.2 |
| TNRP | ≤ 0.2 |
| MWSS | ≤ 0.2 |
| SVES | ≤ 0.2 |
| RICH | 0.24 |
| RRCS | 0.67 |
| RRCP | ≤ 0.2 |
| RKCN | 0.302 |
| RICS | 1.02 |
| RICN | 0.447 |
| RHCS | 0.938 |
| RRCD | ≤ 0.2 |
| RKCS | 0.855 |
| RKCP | ≤ 0.2 |
| RHCP | ≤ 0.2 |

| Variant | one-hybrid fitness for binding parS DNA |
| --- | --- |
| RHCH | ≤ 0.2 |
| PGNH | ≤ 0.2 |
| VCRG | ≤ 0.2 |
| IYRT | ≤ 0.2 |
| LYPG | ≤ 0.2 |
| CREE | ≤ 0.2 |
| CEDV | ≤ 0.2 |
| YGYI | ≤ 0.2 |
| FTNL | ≤ 0.2 |
| MSES | ≤ 0.2 |
| RLCH | 0.22 |
| RFCN | 0.375 |
| RLCN | 0.457 |
| RTCS | 0.99 |
| RLCS | 1.03 |
| RTCP | ≤ 0.2 |
| RFCS | 1 |
| RFCP | ≤ 0.2 |
| RTCH | 0.289 |
| RCCP | 0.223 |
| RPCS | ≤ 0.2 |
| RCCS | 1.01 |
| PMLA | ≤ 0.2 |
| LCAF | ≤ 0.2 |
| IIKG | ≤ 0.2 |

| Variant | one-hybrid fitness for binding parS DNA |
| --- | --- |
| WMTR | ≤ 0.2 |
| RCFL | ≤ 0.2 |
| LMPT | ≤ 0.2 |
| VVHG | ≤ 0.2 |
| EKSI | ≤ 0.2 |
| RACS | 1 |
| RMCD | ≤ 0.2 |
| RMCP | ≤ 0.2 |
| RSCN | 0.407 |
| RSCH | 0.223 |
| RSCS | 0.995 |
| RMCS | 1.01 |
| RACH | 0.306 |
| RACP | ≤ 0.2 |
| CVLT | ≤ 0.2 |
| RWPM | ≤ 0.2 |
| GPYM | ≤ 0.2 |
| RKAC | 0.878 |
| RKAM | 0.264 |
| RKFF | ≤ 0.2 |
| RKFY | 0.363 |
| RKAQ | ≤ 0.2 |
| RKFC | 0.878 |
| AFRC | ≤ 0.2 |
| LDSE | ≤ 0.2 |

| Variant | one-hybrid fitness for binding parS DNA |
| --- | --- |
| NVKW | ≤ 0.2 |
| VMRY | ≤ 0.2 |
| RSCT | 0.809 |
| RMCM | 0.362 |
| RECT | ≤ 0.2 |
| RMCT | 0.888 |
| RDCT | ≤ 0.2 |
| RTCT | 0.917 |
| RTCF | 0.252 |
| RCCT | 0.913 |
| RMCL | ≤ 0.2 |
| RTCM | 0.298 |
| RPCT | ≤ 0.2 |
| RSCM | 0.347 |
